Reference: PubChem BioAssay AID1159580 (chemical genetic matrix, 2015)
Out of some 5,500 compounds screened, about 2,000 (36%) were called active. Another 18% or so got no clear call; they are omitted. Rule as the data show it: active = normalized growth mostly below about 0.91 (no sharp cut-off); inconclusive = no clear call, values can overlap the other calls; inactive = mostly above about 0.92. The list shows a part of the results.

Test: chemical genetic growth profiling, strain panel (AID 1159580);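 also: tested at 20 µM; growth read once vehicle control cultures reached saturation at 30 °C; 1 = growth at the plate median or of vehicle wells; lower values mean less growth of the strain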
Settings: growth OD

Measured: normalized growth

OCC(O)CN1CCN(c2ccccc2)CC1 (configuration not stated)
inactive: S. cerevisiae deletion strains, locus YJR075W, strain HOC1, stronger effect = lower value 0.987 | S. cerevisiae deletion strains, locus YKL009W, strain mrt4, stronger effect = lower value 1.01 | S. cerevisiae deletion strains, locus YKL068W, stronger effect = lower value 0.994 | S. cerevisiae deletion strains, locus YKL085W, strain MDH1 (second series), stronger effect = lower value 0.99 | S. cerevisiae deletion strains, locus YKL085W, strain MDH1, stronger effect = lower value 0.99 | S. cerevisiae deletion strains, locus YKL160W, strain elf1, stronger effect = lower value 0.958 | S. cerevisiae deletion strains, locus YKL190W, strain CNB1, stronger effect = lower value 1.01 | S. cerevisiae deletion strains, locus YKR001C, strain vps1, stronger effect = lower value 1 | S. cerevisiae deletion strains, locus YKR026C, strain gcn3, stronger effect = lower value 0.977 | S. cerevisiae deletion strains, locus YKR091W, strain srl3, stronger effect = lower value 0.982 | S. cerevisiae deletion strains, locus YLL001W, strain dnm1, stronger effect = lower value 0.988 | S. cerevisiae deletion strains, locus YLL026W, stronger effect = lower value 0.988 | S. cerevisiae deletion strains, locus YLL041C, strain sdh2, stronger effect = lower value 0.975 | S. cerevisiae deletion strains, locus YLR027C, strain aat2, stronger effect = lower value 0.992 | S. cerevisiae deletion strains, locus YLR039C, strain RIC1, stronger effect = lower value 1.04 | S. cerevisiae deletion strains, locus YLR058C, strain SHM2, stronger effect = lower value 0.994 | S. cerevisiae deletion strains, locus YLR102C, strain apc9, stronger effect = lower value 1 | S. cerevisiae deletion strains, locus YLR113W, strain HOG1, stronger effect = lower value 0.999 | S. cerevisiae deletion strains, locus YLR221C, strain rsa3, stronger effect = lower value 0.973 | S. cerevisiae deletion strains, locus YLR258W, strain gsy2, stronger effect = lower value 0.992 | S. cerevisiae deletion strains, locus YLR262C, strain YPT6 (second series), stronger effect = lower value 0.959 | S. cerevisiae deletion strains, locus YLR262C, strain YPT6, stronger effect = lower value 1.05 | S. cerevisiae deletion strains, locus YLR268W, strain sec22, stronger effect = lower value 0.953 | S. cerevisiae deletion strains, locus YLR320W, strain mms22, stronger effect = lower value 1 | S. cerevisiae deletion strains, locus YLR330W, strain CHS5, stronger effect = lower value 1.02 | S. cerevisiae deletion strains, locus YLR342W, strain FKS1 (second series), stronger effect = lower value 1.02 | S. cerevisiae deletion strains, locus YLR342W, strain FKS1, stronger effect = lower value 0.993 | S. cerevisiae deletion strains, locus YLR357W, strain rsc2, stronger effect = lower value 0.987 | S. cerevisiae deletion strains, locus YLR370C, strain arc18, stronger effect = lower value 0.978 | S. cerevisiae deletion strains, locus YLR371W, strain rom2, stronger effect = lower value 1 | S. cerevisiae deletion strains, locus YLR384C, strain iki3, stronger effect = lower value 0.987 | S. cerevisiae deletion strains, locus YLR418C, strain cdc73, stronger effect = lower value 0.971 | S. cerevisiae deletion strains, locus YML016C, strain PPZ1, stronger effect = lower value 0.992 | S. cerevisiae deletion strains, locus YML032C, strain rad52, stronger effect = lower value 0.988 | S. cerevisiae deletion strains, locus YML120C, strain ndi1, stronger effect = lower value 0.982 | S. cerevisiae deletion strains, locus YML124C, strain tub3, stronger effect = lower value 0.989 | S. cerevisiae deletion strains, locus YMR058W, strain fet3, stronger effect = lower value 0.969 | S. cerevisiae deletion strains, locus YMR078C, strain ctf18, stronger effect = lower value 0.978 | S. cerevisiae deletion strains, locus YMR125W, strain sto1, stronger effect = lower value 0.995 | S. cerevisiae deletion strains, locus YMR129W, stronger effect = lower value 0.981 | S. cerevisiae deletion strains, locus YMR205C, strain PFK2, stronger effect = lower value 1.01 | S. cerevisiae deletion strains, locus YMR223W, strain ubp8, stronger effect = lower value 1.01 | S. cerevisiae deletion strains, locus YMR231W, strain pep5, stronger effect = lower value 0.989 | S. cerevisiae deletion strains, locus YMR263W, strain SAP30, stronger effect = lower value 0.989 | S. cerevisiae deletion strains, locus YMR307W, strain GAS1, stronger effect = lower value 1.03 | S. cerevisiae deletion strains, locus YNL067W, strain RPL9B, stronger effect = lower value 0.988 | S. cerevisiae deletion strains, locus YNL071W, strain lat1, stronger effect = lower value 0.985 | S. cerevisiae deletion strains, locus YNL128W, strain TEP1, stronger effect = lower value 1 | S. cerevisiae deletion strains, locus YNL153C, strain GIM3, stronger effect = lower value 0.988 | S. cerevisiae deletion strains, locus YNL183C, strain NPR1, stronger effect = lower value 0.908 | S. cerevisiae deletion strains, locus YNL209W, strain ssb2, stronger effect = lower value 0.983 | S. cerevisiae deletion strains, locus YNL233W, strain BNI4, stronger effect = lower value 1.01 | S. cerevisiae deletion strains, locus YNL248C, strain rpa49, stronger effect = lower value 0.925 | S. cerevisiae deletion strains, locus YNL250W, strain rad50, stronger effect = lower value 0.988 | S. cerevisiae deletion strains, locus YNL271C, strain bni1, stronger effect = lower value 0.985 | S. cerevisiae deletion strains, locus YNL298W, strain CLA4, stronger effect = lower value 0.985 | S. cerevisiae deletion strains, locus YNL307C, strain MCK1, stronger effect = lower value 0.997 | S. cerevisiae deletion strains, locus YNL322C, strain KRE1 (second series), stronger effect = lower value 0.97 | S. cerevisiae deletion strains, locus YNL322C, strain KRE1, stronger effect = lower value 1 | S. cerevisiae deletion strains, locus YNR049C, strain mso1, stronger effect = lower value 0.974 | S. cerevisiae deletion strains, locus YNR052C, strain pop2, stronger effect = lower value 1 | S. cerevisiae deletion strains, locus YOL006C, strain TOP1, stronger effect = lower value 0.981 | S. cerevisiae deletion strains, locus YOL012C, strain htz1 0.702 | S. cerevisiae deletion strains, locus YOL147C, strain pex11, stronger effect = lower value 0.991 | S. cerevisiae deletion strains, locus YOR001W, strain rrp6, stronger effect = lower value 0.943 | S. cerevisiae deletion strains, locus YOR061W, strain CKA2, stronger effect = lower value 0.999 | S. cerevisiae deletion strains, locus YOR069W, strain VPS5, stronger effect = lower value 0.986 | S. cerevisiae deletion strains, locus YOR070C, strain gyp1, stronger effect = lower value 0.992 | S. cerevisiae deletion strains, locus YOR080W, strain dia2, stronger effect = lower value 0.988 | S. cerevisiae deletion strains, locus YOR083W, strain WHI5, stronger effect = lower value 0.934 | S. cerevisiae deletion strains, locus YOR106W, strain vam3, stronger effect = lower value 0.943 | S. cerevisiae deletion strains, locus YOR136W, strain idh2, stronger effect = lower value 0.994 | S. cerevisiae deletion strains, locus YOR144C, strain elg1, stronger effect = lower value 0.993 | S. cerevisiae deletion strains, locus YOR184W, strain ser1, stronger effect = lower value 1 | S. cerevisiae deletion strains, locus YOR231W, strain MKK1, stronger effect = lower value 0.979 | S. cerevisiae deletion strains, locus YOR265W, strain rbl2, stronger effect = lower value 0.985 | S. cerevisiae deletion strains, locus YOR270C, strain vph1, stronger effect = lower value 0.981 | S. cerevisiae deletion strains, locus YOR290C, strain snf2, stronger effect = lower value 0.962 | S. cerevisiae deletion strains, locus YOR316C, strain cot1, stronger effect = lower value 0.985 | S. cerevisiae deletion strains, locus YPL051W, strain arl3, stronger effect = lower value 0.974 | S. cerevisiae deletion strains, locus YPL055C, strain LGE1, stronger effect = lower value 1 | S. cerevisiae deletion strains, locus YPL078C, strain atp4, stronger effect = lower value 0.932 | S. cerevisiae deletion strains, locus YPL106C, strain sse1, stronger effect = lower value 0.961 | S. cerevisiae deletion strains, locus YPL240C, strain hsp82, stronger effect = lower value 0.972 | S. cerevisiae deletion strains, locus YPL241C, strain CIN2, stronger effect = lower value 0.997 | S. cerevisiae deletion strains, locus YPL256C, strain CLN2, stronger effect = lower value 0.964 | S. cerevisiae deletion strains, locus YPR119W, strain clb2, stronger effect = lower value 0.992 | S. cerevisiae deletion strains, locus YPR141C, strain kar3, stronger effect = lower value 0.987 | S. cerevisiae deletion strains, locus YPR163C, strain tif3, stronger effect = lower value 0.988 | S. cerevisiae deletion strains, locus YPR167C, strain met16, stronger effect = lower value 0.989 | S. cerevisiae deletion strains, strain wtn01, stronger effect = lower value 0.95 | S. cerevisiae strains, strain wild type, stronger effect = lower value 1
